In all, about 24,000 compounds went through this assay and fewer than 10 were called active. Inconclusive results (about 9%) are left out.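 How the source made its calls: active means fluorescent ligand binding to cells raised by more than 40% of the manganese-induced maximum; inconclusive means compound's own fluorescence above 85% of the ligand control signal; inactive means the rest.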 The list is a sample of the results.
molecular target: Integrin alpha-4 (Homo sapiens) (UniProt P13612); test: increased LDV-FITC ligand binding on VLA-4 – Jurkat cells, flow cytometry, primary screen (AID 528); conditions: hits give high values, screened at 10 µM (by protocol);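 further: 0% = ligand binding without compound and 100% = manganese-stimulated maximal binding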
Sequence (P13612 whole entry, looked up): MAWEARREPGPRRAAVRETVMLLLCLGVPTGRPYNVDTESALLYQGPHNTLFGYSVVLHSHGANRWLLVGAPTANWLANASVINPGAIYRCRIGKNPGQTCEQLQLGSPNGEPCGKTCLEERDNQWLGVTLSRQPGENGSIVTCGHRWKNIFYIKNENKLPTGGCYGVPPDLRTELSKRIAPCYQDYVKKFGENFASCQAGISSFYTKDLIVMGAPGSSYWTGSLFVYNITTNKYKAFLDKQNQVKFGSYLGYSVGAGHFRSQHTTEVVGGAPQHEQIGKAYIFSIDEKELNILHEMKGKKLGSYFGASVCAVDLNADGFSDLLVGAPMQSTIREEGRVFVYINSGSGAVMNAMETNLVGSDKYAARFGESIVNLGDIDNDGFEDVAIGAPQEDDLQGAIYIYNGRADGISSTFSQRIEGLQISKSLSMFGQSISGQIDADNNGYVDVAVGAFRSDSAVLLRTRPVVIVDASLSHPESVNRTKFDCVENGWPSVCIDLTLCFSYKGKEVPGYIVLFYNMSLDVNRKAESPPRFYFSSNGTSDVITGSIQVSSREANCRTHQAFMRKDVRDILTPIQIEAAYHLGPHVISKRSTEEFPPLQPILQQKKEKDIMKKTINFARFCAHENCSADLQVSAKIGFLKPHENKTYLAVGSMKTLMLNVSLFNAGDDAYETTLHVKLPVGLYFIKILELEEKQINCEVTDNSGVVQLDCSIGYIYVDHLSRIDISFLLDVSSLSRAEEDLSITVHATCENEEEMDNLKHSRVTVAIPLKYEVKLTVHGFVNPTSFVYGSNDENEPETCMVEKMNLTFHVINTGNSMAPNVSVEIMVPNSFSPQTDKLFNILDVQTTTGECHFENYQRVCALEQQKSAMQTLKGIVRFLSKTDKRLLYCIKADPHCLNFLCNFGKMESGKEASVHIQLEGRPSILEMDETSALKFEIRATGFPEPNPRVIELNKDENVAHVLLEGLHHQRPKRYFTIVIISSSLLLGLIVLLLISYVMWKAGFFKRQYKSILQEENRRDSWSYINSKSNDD

activation, inactive:
Cc1ccccc1S(=O)(=O)Cc1ccc(C(=O)NCCN2CCCCC2C)o1 (stereo not drawn) -1%
Nc1c(C(=O)NCc2ccccc2)nnn1Cc1cccc(Cl)c1 -4%
CCCCCOC(=O)C1=C(C)Nc2nnnn2C1c1ccc(OC)c(OC)c1OC (stereo not drawn) -4%
CCC(=O)N1c2ccc(S(=O)(=O)CCC(=O)N3CCN(c4ccccc4)CC3)cc2CC1C (stereo not drawn) -5%
COc1ccc(OC)c(CNC(=O)CCc2nc(-c3cccs3)no2)c1 2%
Cc1ccccc1NC(=O)c1ccccc1 -14.5%
CCOC(=O)N1CCC(NC(=O)CCc2cn(C)c3ccccc23)CC1 8%
COc1cc2[nH]c(=S)n(Cc3ccc(C)o3)c(=O)c2cc1OC 0%
CCOC(=O)CNC(=O)CN1C(=O)CCSc2ccccc21 6%
CCOC(=O)c1ccc(CS(=O)c2ccc(Cl)cc2)o1 (stereo not drawn) 4%
COC(=O)C1=C(C)OC(N)=C(C#N)C1c1cc(OC)ccc1OC (stereo not drawn) -3%
Cc1ccc(NC(=O)C2CC(c3ccc(F)cc3)=NO2)cc1 (stereo not drawn) 3%
CCc1c(C)c2c(C)[nH]nc2oc1=O -1%
CC12COC3(C(=O)Nc4ccc(Cl)cn4)CC1CCC32C (stereo not drawn) 5%
Cc1ccc(S(=O)(=O)NCC(=O)N(CC(=O)NC2CCCCC2)Cc2ccco2)cc1 2%
O=C1Nc2c(Br)cc(Br)cc2C1(O)N1CCOCC1 (stereo not drawn) 9%
CCOC(=O)N1CCN(C(=O)C2CC(c3ccc(F)cc3)=NO2)CC1 (stereo not drawn) 6%
Clc1ccc(Cc2nn3c(-c4ccncc4)nnc3s2)cc1 2%
CCOCCc1c(O)nc(SCC(=O)NCc2ccco2)[nH]c1=O -1%
COc1cccc(C(=O)Nc2c3c(nn2-c2cccc(C)c2C)CS(=O)(=O)C3)c1OC -3%
COc1ccc2oc(=O)c(C(=O)N3CCN(c4ccccc4F)CC3)cc2c1 3.5%
CCOc1ccccc1NC(=O)C1CCN(S(=O)(=O)c2c(C)nn(C)c2C)CC1 2%
COc1ccc(CCNC(=O)CCCCn2c(=O)[nH]c3ccccc3c2=O)cc1OC 4%
C#CC(C)(C)NC(=O)CSc1nc2c(c(=O)n(C)c(=O)n2C)n1CCCC 8%
CCCS(=O)(=O)N1CCCC(C(=O)N2CCN(c3ccccc3)CC2)C1 (stereo not drawn) 0%
CCOC(=O)C1CCCN(C(=O)C2CCN(c3nnc(-n4cccc4)s3)CC2)C1 (stereo not drawn) -1%
CCOC(=O)N1CCC(Nc2c(NCCCN3CCN(c4ccc(OC)cc4)CC3)c(=O)c2=O)CC1 -4%
COC(=O)c1ccc(NC(=O)CSc2nnc(Cc3cccn3C)n2-c2ccc(F)cc2)cc1 -4%
Cc1noc(C)c1S(=O)(=O)N(CC(=O)Nc1ccc2c(c1)OCCO2)c1ccc(C(C)C)cc1 -8%
Cn1c(C(=O)N2CCC(C(N)=O)CC2)cc2c(=O)n(C)c3ccccc3c21 -1%
O=C(Nc1ccccc1C(=O)N1CCOCC1)C1CCC(=O)N1C1CCCC1 (stereo not drawn) 8%
CN1CCN(S(=O)(=O)c2ccc3[nH]cc(C(=O)O)c(=O)c3c2)CC1 2%
Cc1ccnc(N2C(=O)c3ccccc3C2Nc2ccc3c(c2)OCCO3)c1 (stereo not drawn) -5%
COCCCNC(=O)c1ccc(CNS(=O)(=O)c2ccc(NC(C)=O)cc2)cc1 -3.5%
Cc1nc(N2CCN(c3ncccn3)CC2)c2oc3ccccc3c2n1 -3.5%
CC(C)OCCCNC(=O)C1CC(=O)N(C2CCCCCCC2)C1 (stereo not drawn) -1%
Cc1ccc(S(=O)(=O)N2CCCC2CO)cc1 (stereo not drawn) 5%
COc1ccc(C(=O)NC(=O)CSc2nnc(-c3ccco3)n2-c2ccccc2)cc1 1.3%
Cc1ccccc1CN1CCN(C(=O)c2cccc(F)c2)CC1 4%
CC1CCN(Cc2nc3c(c(=O)n(C)c(=O)n3C)n2Cc2cccc3ccccc23)CC1 2%
CCOc1nc(OCC)nc(-n2cc(-c3ccccc3)nn2)n1 2%
FC(F)Oc1ccccc1C1CC(c2ccc(Br)s2)Nc2ncnn21 (stereo not drawn) 3%
Cc1cc(Nc2cccc(F)c2)n2ncnc2n1 -0.5%
O=C(c1ccco1)N1CCN(C(=O)c2ccc(COc3ccc(F)cc3)o2)CC1 0%
Cn1c(CNC(=O)C(C)(C)C)nc2ccccc21 -3%
Cc1cc(NS(=O)(=O)c2ccccc2)no1 5.5%
CCOC(=O)c1cn(CC(=O)Nc2ccc(C(C)C)cc2)nn1 -2%
Cc1cccc(C)c1NC(=O)N1CC=C(n2c(=O)[nH]c3ccccc32)CC1 0%
Cc1ccc(S(=O)(=O)n2nc(OC(=O)C(C)(C)C)cc2N)cc1 4%
CCOC(=O)c1c(C)c(C(=O)NCCc2ccc(S(N)(=O)=O)cc2)c(C)n1CC 16%
O=C(O)C1C2C=CC(C2)C1C(=O)N1CCN(CCO)CC1 (stereo not drawn) -2%
Cc1cnc(C(=O)OCC(=O)Nc2ccc(Cl)cc2Cl)cn1 3%
CCOC(=O)Cn1c(CN(Cc2ccccc2)Cc2ccccc2)nc2c1c(=O)[nH]c(=O)n2C -5%
O=S(=O)(O)CCN1CCOCC1 -6%
O=C(NC1CCCCC1)C1CCCN(S(=O)(=O)c2cccs2)C1 (stereo not drawn) -10.5%
COc1ccc(C(=O)NCc2cn3ccccc3n2)cc1 -2%
Cc1ccccc1NC(=O)Cc1nnc(SCC(=O)N2CCN(c3ccccc3)CC2)n1C 0.5%
CC(C)CCNC(=O)CCNS(=O)(=O)c1ccc(Cl)cc1 -2.7%
COc1ccccc1-c1c(C)nn2c(C)c(C(C)=O)cnc12 -2%
COc1cccc(OCC(O)CN2CCN(CCO)CC2)c1 (stereo not drawn) 3.3%
CCCC(=O)Nc1cccc(-c2cn3ccsc3n2)c1 3%
Cc1noc(C)c1S(=O)(=O)NCCc1ccc(S(N)(=O)=O)cc1 3%
CC(=O)N(CC1CCCO1)C1(C(=O)NC2CCCC2)CCCCC1 (stereo not drawn) 0%

Reference: PubChem BioAssay AID528 (NMMLSC, 2006)
